Laboratory results taken from PubChem BioAssay (NCATS).
Results filed as inconclusive are left out. A call without a number means that no potency is given here. Active and inactive are the calls of the source. Calls follow the shape of the dose curve; as a rule, active = well fitted inhibition curve with a large enough effect; inconclusive = small, poorly fitted or top-dose-only effect; inactive = flat fitted curve, though single readings scatter.

target: Calcium and integrin-binding protein 1 (Homo sapiens) (UniProt Q99828); test: Primary qHTS for Identification of Calcium Integrin Binding Protein 1 (CIB1) Competitor (AID 1508620); details: CIB1-GST / FITC-alphaIIb peptide fluorescence polarization; series mostly up to 114 µM;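 also: GST tagged CIB1 binding a fluorescein labelled alphaIIb integrin peptide tracer; top concentration of the series differs between compounds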
Method in brief: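 CIB1-GST (1 uM final) and compound incubated 15 min at room temperature before adding FITC-alphaIIb peptide tracer (100 nM final). Competition for binding read by fluorescence polarization (ex 480, em 540) after another 15 min at room temperature.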

Calcium and integrin-binding protein 1 (Homo sapiens), sequence (Q99828 whole entry, looked up): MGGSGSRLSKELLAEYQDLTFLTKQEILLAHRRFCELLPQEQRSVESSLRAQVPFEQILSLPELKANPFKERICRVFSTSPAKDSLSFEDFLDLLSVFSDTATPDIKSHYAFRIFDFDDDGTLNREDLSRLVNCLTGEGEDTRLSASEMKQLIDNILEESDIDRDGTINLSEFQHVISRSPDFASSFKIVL

Structure (SMILES)	Potency
C[C@@H]1COCCN1c1cc(=O)n2c(n1)N(Cc1cncc(Cl)c1)[C@H](C(F)(F)F)CC2	inactive
CS(=O)(=O)c1ccc(Oc2cc(F)cc(C#N)c2)c2c1[C@H](O)C(F)(F)C2	inactive
CC(=O)O[C@H]1CC2C(COC(=O)CC(C)C)=CO[C@@H](OC(=O)CC(C)C)C2[C@]12CO2 (some centres not stated)	inactive
COC1CC(O[C@H]2CC[C@]3(C)C4CC[C@]5(C)C(C6=CC(=O)OC6)=CCC56OC46CC[C@@H]3C2)OC(C)C1O[C@@H]1O[C@H](CO[C@@H]2O[C@H](CO)[C@@H](O)[C@H](O)[C@H]2O)[C@@H](O)[C@H](O)[C@H]1O (some centres not stated)	inactive
COc1c(C)cc(NC(=O)c2nn(Cc3ccc(F)cc3)c3c2CN(C(=O)c2ccc[nH]2)C[C@]3(C)C(N)=O)cc1C	inactive
C[C@@]12C(=O)N(c3ccc(C(=O)Nc4cccc5cccnc45)cc3)C(=O)[C@@H]1[C@@H]1C=C[C@H]2C1	inactive
C=C1C(=O)O[C@@H]2/C=C(\C)CC/C=C(\C)CC[C@@H]12	inactive
CCn1c(N)c(C(=O)NC)c(=O)c2ccc(C#CC(C)(O)COC)nc21 (configuration not stated)	inactive
C=CC(C)(C)c1[nH]c2ccccc2c1C[C@@H]1NC(=O)[C@H](C)NC1=O	inactive
COc1ccc(C2(N(C)C(=O)c3ccc(NC(=O)c4ccco4)cc3)CCOCC2)cc1	inactive
Cc1ccnc(NC(=O)C(C)c2cccc(C(=O)c3ccccc3)c2)c1 (configuration not stated)	inactive
C[C@@H]1O[C@@H](O[C@H]2[C@@H]3C=CO[C@@H](O[C@@H]4O[C@H](CO)[C@@H](O)[C@H](O)[C@H]4O)[C@@H]3[C@@]3(CO)O[C@@H]23)[C@H](O)[C@H](OC(=O)/C=C/c2ccccc2)[C@H]1O	inactive
